Results on seven compounds are retold here after PubChem BioAssay (EPA / NIEHS).

Structures are written as SMILES. The source made the active and inactive calls. How the source made its calls, unless noted: active means hit-call score of the fitted dose curve at least 0.9, where 1 is the maximum; inactive means score below 0.9.

Assay [1] in a line: Tanguay_ZF_120hpf_AXIS: Oregon State University Tanguay Lab 120 Hour Post-fertilization zebrafish Assay for Axial Malformation (AID 2284398). An outline of the steps:
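Scoring was binary (present or absent) for body-axis defects, judged by brightfield imaging at 120 hpf in surviving larvae. Exposure was static at 28C from 6 hpf in chorion-free 5D wild-type embryos, with 0.64% DMSO vehicle.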

Assay [2] can be described thus: Tanguay_ZF_120hpf_MORT: Oregon State University Tanguay Lab 120 Hour Post-fertilization zebrafish Assay for Mortality (AID 2284399). The method in brief: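 Mortality, recorded present/absent via brightfield imaging at 24 and 120 hpf, in 5D zebrafish embryos exposed statically from 6 hpf after pronase chorion removal. Exposure at 28C, 0.64% DMSO vehicle, DMSO baseline.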

A short description of assay [3]: Tanguay_ZF_120hpf_EDEM: Oregon State University Tanguay Lab 120 Hour Post-fertilization zebrafish Assay for Edema Malformation (AID 2284400). The method in brief: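 Edema recorded as a binary endpoint under brightfield at 120 hpf, excluding embryos that died. Exposure was static, sealed, 28C, from 6 hpf in dechorionated wild-type larvae, final DMSO 0.64%, DMSO as baseline.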

In assay [4] the test system is SRY-box transcription factor 17 (SOX17) Protein Expression, Deisenroth Lab, SOX17 (gene 64321). The experiment in a line: CCTE_Deisenroth_DEVTOX-GLR_legacy_Sox17: (Legacy) CCTE's DevTox GLR-Endo Assay Evaluation of SRY-box transcription factor 17 (SOX17) Protein Expression, Deisenroth Lab (AID 2284341). The settings on record: actives raise or lower the signal. An outline of the steps: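 RUES2-GLR human pluripotent cells, seeded 24 h, then differentiated 48 h in defined media with two chemical exposures 24 h apart (1 nM - 200 uM, 10 points). Sox17+ fraction from high-content fluorescence imaging; bidirectional fit versus 0.2% DMSO.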

The next assay concerns SERPINA7 (gene 6906). Description: CCTE_GLTED_hTBG: CCTE's human Thyroxine-binding Globulin (TBG) Inhibition Assay, Great Lakes Toxicology and Ecology Division (GLTED) Lab (AID 2284343; active means hit-call score of the fitted dose curve at least 0.9, where 1 is the maximum;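 further: active chemicals lower fluorescence versus DMSO baseline by displacing probe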). The method in brief:
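Human thyroxine-binding globulin was exposed to each chemical for 2 hours, during which the ANSA probe could be displaced. Fluorescence was then measured at 380/475 nm, and loss of signal was analysed relative to DMSO.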

Assay [5] has as its system SRY-box transcription factor 2 (SOX2) Protein Expression, Deisenroth Lab, SOX2 (gene 6657). Description: CCTE_Deisenroth_DEVTOX-GLR_legacy_Sox2: (Legacy) CCTE's DevTox GLR-Endo Assay Evaluation of SRY-box transcription factor 2 (SOX2) Protein Expression, Deisenroth Lab (AID 2284346). An outline of the steps:
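Percent Sox2-positive cells was scored by high-content imaging of 5 fields per well. Positivity cutoff was 5x BMAD over the directed endoderm control, and the DMSO median was subtracted. Cells were RUES2-GLR, dosed twice at 24-h intervals over 48 h of differentiation (1 nM-200 uM).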

A short description of assay [6]: CCTE_Deisenroth_H295R-HTRF_384WELL_ESTRADIOL: CCTE's H295R-HTRF Assay Evaluation of Estradiol Concentration, Deisenroth Lab (AID 2284361). The settings on record: actives raise or lower the signal. On the procedure: (§1) CCTE_Deisenroth_H295R-HTRF_384WELL assay is a cell-based, multiplex-readout assay that uses H295R, a human adrenocortical carcinoma cell line, with measurements taken at 48 hours after chemical dosing in a 384-well microplateCCTE_Deisenroth_H295R-HTRF_384WELL_ESTRADIOL is one of 3 assay components calculated in the CCTE_Deisenroth_H295R-HTRF_384WELL assay (2 hormones and 1 viability components). It is designed to make measurements of hormone induction, a form of inducible reporter, as detected with Homogenous Time Resolved Fluorescence immunoassay technology.This assay endpoint, CCTE_Deisenroth_H295R-HTRF_384WELL_ESTRADIOL, was analyzed with bidirectional fitting relative to DMSO as the negative control and baseline of activity. Using a type of inducible reporter, gain or loss-of-signal activity using Homogenous Time Resolved Fluorescence technology was used to understand synthesis of estradiol in the H295R cell line at 48hr of chemical exposure. […]
(§2) Standard operating procedures for the cell culture medium, maintenance, expansion, and cryopreservation of the NCI-H295R adrenocortical carcinoma adherent cell line were adopted directly from guideline specifications7,13. […] Fluorescent endpoint measurements are conducted with a microplate reader equipped with an HTRF-compatible filter set (ex: 320 (10) […]; em: 620 (10) and 665 (10) nM). […]

Assay [7] in a line: CCTE_Deisenroth_H295R-HTRF_384WELL_TESTOSTERONE: CCTE's H295R-HTRF Assay Evaluation of Testosterone Concentration, Deisenroth Lab (AID 2284373). To be noted: actives raise or lower the signal. On the procedure: as §1, with “microplateCCTE_Deisenroth_H295R-HTRF_384WELL_TESTOSTERONE” for “microplateCCTE_Deisenroth_H295R-HTRF_384WELL_ESTRADIOL”, “CCTE_Deisenroth_H295R-HTRF_384WELL_TESTOSTERONE,” for “CCTE_Deisenroth_H295R-HTRF_384WELL_ESTRADIOL,”, “testosterone” for “estradiol”
as §2
On the technique in general: TR-FRET usually uses a lanthanide donor and a delayed reading to cut background.

Assay [8] can be described thus: CCTE_Deisenroth_H295R-HTRF_384WELL_CTOX: Cytotoxicity Assessment in CCTE's H295R-HTRF Assay, Deisenroth Lab (AID 2284380; active means hit-call score of the fitted dose curve at least 0.9, where 1 is the maximum). An outline of the steps:
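Luminescent ATP viability readout (CellTiter-Glo 2.0), multiplexed on plates used for hormone sampling, after 48 h chemical exposure. Human H295R cells; final concentrations 0.001–100 uM in nine steps, technical triplicates, five experiments; DMSO baseline.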

For the compound `C[Si](C)(C)C(F)(F)C(F)(F)C(F)(F)F`, the call in [1], in [2] and in assay [3] was inactive.
In the case of `NC(=O)N1c2ccccc2C=Cc2ccccc21`, the AC50 (usually the concentration giving half of the maximal activity seen) in assay [4] is 100 µM (active); in the assay on SERPINA7 (gene 6906), 30.5 µM (active). The compound was called inactive in [5].
For `FC(F)C(F)(F)COCC1CO1` (stereo not drawn), the result in assay [1], in [2] and in assay [3] was inactive.
With `CCN(CC)C(=S)SSC(=S)N(CC)CC`, the concentration at half-maximal activity (AC50) with SERPINA7 (gene 6906) was 11.7 µM (active).
Turning to `O=C(NO)C1(NS(=O)(=O)c2ccc(Oc3ccc(F)cc3)cc2)CCOCC1`, in the assay with SERPINA7 (gene 6906), the outcome was inactive.
In the case of `O=S(=O)(O)CCC(F)(F)C(F)(F)C(F)(F)C(F)(F)C(F)(F)C(F)(F)F`, the compound was classed as inactive in assay [1], in assay [2] and in assay [3].
Take `CC(C)C(=O)Nc1ccc([N+](=O)[O-])c(C(F)(F)F)c1`: the compound was classed as inactive (in the assay on SERPINA7 (gene 6906); in [6]; in assay [7]). Also, the AC50 in assay [8] was 66.7 µM (active).
